# Screens deposited in PubChem by National Center for Advancing Translational Sciences (NCATS).
# Pf growth 96h – P. falciparum growth inhibition at 96 hour, primary screen for plastid delayed-death inhibitors. P. falciparum luciferase reporter growth, 96 h. Potency, µM (doses to about 28.7 µM), for inactives: at the highest dose activity change, negative = inhibition, hits mostly inhibitors. actives 6.9% (n = 320,000). AID 504834; also: % is scaled to controls: 0 for no effect and ±100 for the full control effect
#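 96 h incubation, 37 C, 5% CO2, of luciferase-reporter P. falciparum-infected RBCs (2% hematocrit, 0.05% parasitemia final) with test compounds; endpoint luminescence.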
# AMA1 RON2 block – disrupts binding of P. falciparum AMA1 to RON2. AlphaScreen AMA1-biotinylated RON2 peptide binding. Potency, µM (titrated, usually from 58.2 µM), inactives show top-dose activity change, negative = inhibition, hits mostly inhibitors. actives 0.2% (n = 360,000);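 also: 0% = vehicle wells and -100% = peptide control; nearly all actives have a fitted effect of over 45% in size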
#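 AMA1 (3D7) with his tag at 25 nM final met compounds first, then biotinylated RON2 peptide at 25 nM; detection used donor plus acceptor beads, 10 µg/mL apiece, read by AlphaScreen after 30 min at room temperature.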
# NS1 inh – inhibitors of influenza NS1 protein function | actives 0.4% (n = 270,000) | Potency, µM (series often up to 46.1 µM), for the others: at the highest dose activity, positive = more growth | AID 2326; calls by dose curve; also: actives are rising curves; nearly all actives have a fitted effect of over 50% in size
#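 In this qHTS, NS1 from influenza A is expressed in budding yeast, where it slows growth. Cells are switched from glucose to 2% galactose medium (pH 6.0, -URA), treated with compound, and growth recovery is read at OD600.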
# Sm TGR block – blocks Schistosoma mansoni thioredoxin glutathione reductase; purified TGR, DTNB reduction, TNB absorbance 405 nm; Potency, µM (series often up to 114 µM), inactives show at the highest dose activity change, negative = inhibition, usual class: inhibitors; actives 3% (n = 360,000); Q962Y6; also: % is scaled to controls: 0 for no effect and ±100 for the full control effect; nearly all actives have a fitted effect of over 60% in size
#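 Kinetic colorimetric format: TGR-catalysed, NADPH-driven DTNB reduction monitored via TNB absorbance. Enzyme dispensed at 20 nM; compound exposure 15 min at room temperature before reaction start.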
# Pf growth 48h – P. falciparum growth inhibition at 48 hours (one generation); actives 5.9% (n = 310,000); AID 504832; Potency, µM (top dose mostly 28.7 µM), for inactives: at the top dose activity change, negative = inhibition, most hits filed as inhibitors; P. falciparum luciferase growth in erythrocytes, 48 h; also: % is scaled to controls: 0 for no effect and ±100 for the full control effect
#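 Compounds are pin-transferred into medium, infected erythrocytes (2% hematocrit, 0.1% parasitemia final) are added, and plates sit one parasite generation at 37 C in 5% CO2. Detection reagent is then added and luminescence measured.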
# Numbers without * were called inactive; i = inactive; ? = inconclusive; . = no result given; [ ] = dose if it differs, or a comment. Shown are actives, neighbours in structure and some others; about 11% of the full set was active somewhere. Unless noted, calls follow the shape of the dose curve; as a rule, active = well fitted curve in the direction sought with a large enough effect; inconclusive = small, poorly fitted or top-dose-only effect, or another doubt; inactive = no such curve, though single readings can be large; an effect the other way counts as inactive or inconclusive. Potency is read from the fitted curve at half-maximal effect.
SMILES,Pf growth 96h,AMA1 RON2 block,NS1 inh,Sm TGR block,Pf growth 48h
COc1cccc(-c2cc(C(=O)NCCCN3CCOCC3)no2)c1,95%,0%,1%,2%,6%
O=C(CSc1nnc(-c2cccnc2)o1)Nc1nccs1,54%,56%,.,2%,45%
CC1CCN(CCNC(=O)C2CCCN(c3ncnc4c3nc3n4CCCCC3)C2)CC1 (stereo unspecified),2.9µM*,-7%,-16%,-10%,-8%
CC(C)Oc1ccc(CNC(=O)C2CCN(C(=O)N3CC(C)Oc4ccccc43)CC2)cc1 (stereo unspecified),.,.,.,-6%,.
COc1ccc(CN2CCC(=O)N([C@H](CO)CC(C)C)CC2)cc1OC,-13%,0%,8%,-1%,30%
CCN(Cc1ccncc1)Cc1cn[nH]c1-c1cc(OC)c(OC)c(OC)c1,9.3µM*,7%,1%,-15%,?
CCc1cc(-c2n[nH]c(C)c2-c2nc3ccccc3s2)c(O)cc1OCC(=O)NN,17%,38%,.,5%,5.2µM*
O=C1c2oc3ccc(F)cc3c(=O)c2C(c2cccc(O)c2)N1CCCN1CCOCC1 (stereo unspecified),10µM*,6%,-5%,-15%,25%
Cc1ccc(S(=O)(=O)n2cc(-c3ccccc3)c3ccccc32)cc1,?,6%,.,2%,2.6µM*
CN(C)C(=O)N1CCN(S(=O)(=O)c2ccc3ccccc3c2)CC1,10µM*,-6%,-6%,8%,8%
CN(C)Cc1cc(O)c(CN(C)C)cc1O,32%,?,8%,2.5µM*,-16%
Cc1cc(C2C(=O)c3ccccc3C2=O)c(C)c(C)c1C,?,-3%,-98%,1%,?
COc1cc2c(cc1NC(=O)C(C)Sc1cccc[n+]1[O-])oc1ccccc12 (stereo unspecified),173%,22%,-21%,-11%,202%
CCN(CC)S(=O)(=O)c1ccc(/C(O)=C(\C#N)c2nc3ccccc3n2C)cc1,0.26µM*,28%,-24%,-35%,?
CC(NCc1ccc(S(N)(=O)=O)cc1)C(=O)Nc1cccc(Cl)c1 (stereo unspecified),15%,-6%,3%,1%,0%
CC(NC(=O)CSc1nc2sc3c(c2c(=O)n1-c1ccccc1)CCCC3)c1ccccc1 (stereo unspecified),-25%,-4%,11%,-17%,12µM*
CCOC(=O)CN1CC23C=CC(O2)C(C(=O)NCc2cccs2)C3C1=O (stereo unspecified),?,-11%,-7%,-5%,.
CC(=O)Nc1c(I)c(C(=O)N[C@H]2[C@@H](O)[C@H](O)[C@H](CO)O[C@@H]2O)c(I)c(N(C)C(C)=O)c1I,-26%[12.8 µM],.,.,.,-9%[12.8 µM]
CC12CC3CC(C)(C1)CC(C(=O)N1CCCC1)(C3)C2,12µM*,1%,-17%,4%,?
Cc1ccc(-n2c(=O)[nH]c3sc4c(c3c2=O)CCNC4)cc1C,.,.,.,-9%,.
COC(=O)C(CCSC)NC(=O)C(NC(=O)C1CCC(C)CC1)C(C)C (stereo unspecified),2.3µM*,0%,-8%,13%,18%
CN(Cc1ncc[nH]1)C(=O)CC1C(=O)NCCN1Cc1c(F)cccc1Cl (stereo unspecified),24%,0%,5%,-5%,9%
c1ccc(CCNc2cc(-c3ccc4ccccc4c3)nc3ccnn23)nc1,.,72%,.,.,.
O=S1(=O)CCC(N=Nc2c(O)n(Cc3ccccc3)c3ccccc23)C1 (stereo unspecified),-14%,-14%,-5%,-22%,?
Cc1cccc(NC(=O)CN2C(=S)NC(C)(C)CC2C)c1 (stereo unspecified),10µM*,0%,-5%,-3%,-3%
SMILES,Pf growth 96h,AMA1 RON2 block,NS1 inh,Sm TGR block,Pf growth 48h
CCS(=O)(=O)n1nc(-c2ccccc2)cc1N,1.3µM*,-6%,?,2%,.
CCn1nc(C)cc1C(=O)NC1CCCc2c1cnn2-c1ccc(C)c(C)c1 (stereo unspecified),15µM*,11%,-56%,3%,?
COc1ccc(F)cc1S(=O)(=O)n1nnc2ccccc21,9%,0%,-4%,10%,?
COc1cccc(NC(=O)C(=O)NCCCN2CCCC2=O)c1,92%,15%,.,5%,85%
COc1ccc(N2CC(NC(=O)c3ccc4c(c3)OCO4)CC2=O)cc1 (stereo unspecified),.,.,.,-1%,.
NC(=O)c1oc2ccccc2c1NC(=O)c1ccc([N+](=O)[O-])o1,-20%,0%,-26%,-26%,9.3µM*
COc1ccccc1CNC(=O)c1cc(S(=O)(=O)N2CCN(c3ccccc3)CC2)ccc1Cl,.,-2%[11.6 µM],.,.,.
COc1cccc(OCCNc2cc(N3CCOCC3)ccc2[N+](=O)[O-])c1,0.41µM*,-21%,7%,-5%,15%
Cc1cc(O)c(C(c2ccccc2)N2CCC(C)CC2)c(=O)n1Cc1ccco1 (stereo unspecified),.,.,.,28µM*,.
C=CCOc1ccc(/C=C/C(=O)OCC(=O)N(C)C2CCS(=O)(=O)C2)cc1 (stereo unspecified),30%,14%,11%,-1%,20%
Cc1ccc(-c2csc(N3CCN(c4cc5c(cc4Cl)nc(C)n5CCN4CCCCC4)CC3)n2)cc1,2.1µM*,14%,-11%,15%,?
Oc1ccccc1-c1nc2cnccn2c1Nc1ccc(Cl)cc1,.,.,.,7%,.
COc1ccc(S(=O)(=O)N(CC(=O)NCc2ccccn2)c2ccc(Cl)cc2)cc1,32%,83%,-2%,0%,10µM*
O=C(O)c1cccc(-n2cnc3cccnc32)c1,.,.,.,1%,.
Clc1ccccc1CN(Cc1ccco1)Cc1nnnn1C1CCCC1,12%,-9%,-35%,2%,7.4µM*
CCOC(=O)C1=CCN(S(=O)(=O)c2ccccc2C(=O)OC)C1c1ccc(Cl)cc1 (stereo unspecified),.,6%,.,.,.
Cc1ccc(-c2nc(CS(=O)CC(=O)NCCc3ccc(Cl)cc3)c(C)o2)cc1 (stereo unspecified),.,.,.,-5%,.
COc1cccc(OC)c1NC(=O)Cn1nc(C)c2ccccc2c1=O,?,9%,13%,-22%,15%
O=C(Nc1ccncc1)c1ccc(Cl)c(S(=O)(=O)N2CCCC2)c1,?,-6%,.,-2%,12µM*
